Assay outcomes from PubChem BioAssay.
CYP2C9 activ – CYP2C9 (human) activation; recombinant CYP2C9, luciferin-H conversion, luminescence; active compounds read high; factor 1 = untreated enzyme, 0 = blocked; activation factor at 5 µM; actives 1.4% (n = 96,000);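 active = activation factor of 2 or more for CYP2C9 at a 5 µM dose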;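 also: 0 = sulfaphenazole-blocked wells and 1 = vehicle-only wells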
CYP2C9 inhib – inhibitors of human CYP2C9; inhibition, % at 5 µM; CYP2C9 Supersomes, luciferin-H conversion, luminescence; P11712; actives 20% (n = 96,000);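 active = blocking of liver enzyme CYP2C9 beyond about 50% at 5 µM, limit read from the data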
CYP2C19 activ – cytochrome P450 2C19 (human) activation | recombinant CYP2C19, luciferin-H EGE luminescence; active compounds read high; 0 = fully inhibited enzyme, 1 = untreated enzyme | activation factor at 5 µM | 96,000 tested, under 10 active;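 active = activation factor of at least 2 at 5 µM in the primary screen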;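 also: 0 = wells with 2.5 mM tranylcypromine and 1 = vehicle-only wells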
Target sequence (P33261 whole entry, looked up): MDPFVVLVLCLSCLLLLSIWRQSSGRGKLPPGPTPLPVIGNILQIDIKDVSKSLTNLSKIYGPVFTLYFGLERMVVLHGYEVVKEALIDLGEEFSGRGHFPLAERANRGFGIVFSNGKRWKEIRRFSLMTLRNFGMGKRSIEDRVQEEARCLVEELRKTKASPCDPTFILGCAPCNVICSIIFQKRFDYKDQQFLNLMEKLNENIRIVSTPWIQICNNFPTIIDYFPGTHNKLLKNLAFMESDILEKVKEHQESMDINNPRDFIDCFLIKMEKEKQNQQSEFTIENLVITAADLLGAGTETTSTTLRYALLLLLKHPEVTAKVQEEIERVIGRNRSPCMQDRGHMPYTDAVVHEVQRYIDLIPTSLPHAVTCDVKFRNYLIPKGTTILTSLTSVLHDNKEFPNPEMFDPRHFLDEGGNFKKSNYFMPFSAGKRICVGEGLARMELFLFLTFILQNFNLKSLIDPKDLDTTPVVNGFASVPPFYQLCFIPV
CYP2C19 inhib – human CYP2C19 inhibition. inhibition, % at 5 µM. AID 778. P33261. CYP2C19 Supersomes, luciferin-H EGE luminescence, 30 min. actives 21% (n = 96,000);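 active = CYP2C19 inhibition above a set limit at 5 µM in the primary screen, cut at about 50% in these data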;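 also: plate controls were negative control wells for no effect and 2.5 mM tranylcypromine positive control for full effect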
Active calls of the source: *. Most compounds without a hit are left out; they make up all but 31% or so of the library.

SMILES	CYP2C9 activ	CYP2C9 inhib	CYP2C19 activ	CYP2C19 inhib
O=C1CCC2(C(=O)O)Sc3ccccc3N12 (stereo unspecified)	1.3	-34	1.3	-28
CN(C)S(=O)(=O)c1ccc2[nH]cc(/C=C/c3nc4ccccc4c(=O)n3-c3ccccc3)c2c1	0.3	69*	0.3	70*
Cc1ccccc1NC(=S)NC(NC(=O)COc1ccccc1)C(Cl)(Cl)Cl (stereo unspecified)	0.3	72*	0.4	61*
O=C(O)CCCNc1ccc(S(=O)(=O)Nc2ccccc2C(=O)O)cc1C(=O)O	0.9	6	1.1	-6
CCOC(=O)CN(C(=O)CSc1nnc(-c2ccc(OC)c(OC)c2)o1)c1ccc(F)cc1	0.6	38	0.9	13
CC(=O)c1c(OC(=O)c2ccc(C)cc2)c2ccccc2n1C	0.8	22	0.7	34
CCOC(=O)c1ccc(NC(=O)CN(c2ccc(C)cc2)S(=O)(=O)c2c(C)n[nH]c2C)cc1	0.2	76*	0.8	19
CCOC(=O)c1nc(Nc2ccccc2)c2ccccc2n1	0.7	34	0.9	12
COC(=O)C1CCN(S(=O)(=O)c2ccc(OC)cc2)CC1	1.3	-33	0.1	89*
C=CCn1c(SCC(=O)NCc2ccc3c(c2)OCO3)nnc1C1CCCCC1	0.4	58*	0.5	53*
COc1ccc(C2C(C#N)=C(/N=C/N3CCN(C)CC3)OC3=C2C(=O)CC(C)(C)C3)cc1OC (stereo unspecified)	0.7	33	0.7	31
O=C1[C@H]2[C@@H](C(=O)N1c1cccc3ccccc13)C1(C(=O)c3ccccc3C1=O)N1CCC[C@@H]21	0.7	26	0.6	38
Clc1ccc(-c2nnc3sc(-c4ccc(Br)o4)nn23)cc1	0.8	15	0.7	33
COc1ccc(OC)c(C2C(C(N)=O)=C(C)Nc3nc(CCCO)nn32)c1 (stereo unspecified)	1	1	1.1	-5
CCOC(=O)Cc1csc(NC(=O)c2ccco2)n1	0.6	36	0.5	46
Cc1cccc(C)c1NC(=O)CSc1nc2ccccc2c(=O)[nH]1	0.8	17	0.7	26
CCC(c1nnc(SCC(=O)NCCc2ccc(Cl)cc2Cl)o1)N(C)C (stereo unspecified)	0.4	58*	0.2	79*
CCC(=O)c1cn(CC(=O)NCc2cccnc2)c2ccccc12	0.1	91*	0.1	86*
Cc1ccc2[nH]c(=O)c3cc(C(=O)N(C)Cc4ccco4)sc3c2c1	0.9	12	0.7	30
CCN(CC)CCCNC(=O)C1CCN(C(=O)c2cc3sccc3n2Cc2ccc(F)cc2)CC1	0.9	14	0.9	10
CCOC(=O)N1CCC(NC(=O)CCc2c(C)nc3ncnn3c2C)CC1	0.8	24	1	3
O=[N+]([O-])c1ccc(N2CCCCC2)c(Cl)c1N1CCCCC1	0.5	50*	0.6	41
COc1ccc(NC(=O)C2CCN(c3nnnn3-c3ccccc3)CC2)cc1	0.8	20	0.9	8
COc1nc(N/N=C/c2cc3c(cc2Br)OCO3)nc(N2CCOCC2)n1	0.2	77*	0.7	35
Cc1ccc(C(=O)C2OC(=O)C(C)(C)C(=O)C2(C)C)cc1 (stereo unspecified)	1	-2	0.7	34
SMILES	CYP2C9 activ	CYP2C9 inhib	CYP2C19 activ	CYP2C19 inhib
Clc1c(CSc2nc3ccccc3o2)nc2ccccn12	1	-1	0	98*
Cc1ccccc1N1C(=O)C2ON(c3ccccc3)C(c3cccnc3)C2C1=O (stereo unspecified)	0.5	52*	0.3	75*
CCOC(=O)c1ccccc1NC(=O)CN(c1ccccc1C)S(C)(=O)=O	0.2	78*	0	96*
COn1c(=O)c(-c2ccc(Cl)cc2)[n+]([O-])c2ccccc21	1.1	-6	0.7	26
CC(=O)Nc1ccc(S(=O)(=O)NCCC(=O)OCCN2C(=O)c3ccccc3C2=O)cc1	0.1	93*	0.3	70*
Oc1cccc(-c2nc3ccc4ccccc4c3c3c2CCC3)c1	0.6	37	0.8	20
N#Cc1c(NC(=O)CCN2C(=O)c3ccccc3C2=O)oc(-c2ccccc2)c1-c1ccccc1	0.2	82*	0.7	30
O=C1C2C3c4ccccc4C(c4ccccc43)C2C(=O)N1CN1CCOCC1 (stereo unspecified)	1	0	0.8	17
O=C(COC(=O)C1(c2ccccc2F)CCCC1)NC1CCS(=O)(=O)C1 (stereo unspecified)	1	5	0.9	12
COC(=O)c1ccc(CSc2nnnn2-c2ccc(C)cc2C)o1	0.1	86*	0.1	90*
Cc1cccc(OCc2nnc(SCC(=O)Nc3cc(C)on3)n2C)c1	0.9	11	0.9	10
COc1ccc2nc(NC(=O)CN3CCN(C)CC3)sc2c1	1	-5	1.1	-6
O=C(CCCc1ccccc1)NCc1cccnc1	0.6	38	0.1	91*
CC12CCC(C(=O)NCc3ccc4c(c3)OCO4)(C(=O)C1=O)C2(C)C (stereo unspecified)	0.7	30	0.4	56*
Cc1cccnc1Nc1nc(-c2ccc(O)c(O)c2)cs1	0.2	76*	0.3	66*
Cc1cccc(N(CC(=O)NCc2ccccc2)C(=O)Cn2nnc(-c3ccc(C)o3)n2)c1	0.6	40	0.7	28
O=C(CN1CCC(n2nnc3cc(F)ccc32)CC1)Nc1ccccc1N1CCOCC1	0.1	85*	0	96*
COc1ccccc1NC(=O)CSc1nnnn1-c1ccc2c(c1)OCO2	1.2	-23	0.5	45
CC1CCN(c2nc3c(c(=O)[nH]c(=O)n3C)n2CCSc2nc3ccccc3o2)CC1	0.9	11	1	2
CC1(C(=O)Nc2nnc(C(C)(C)C)s2)Cc2ccccc2C(=O)O1 (stereo unspecified)	0.9	12	1.1	-5
CNS(=O)(=O)c1cccc(C(=O)OCc2cc(Cl)cc3c2OCOC3)c1	1.9	-92	0.2	78*
CCCCCn1c(CCNC(=O)CCC)nc2ccccc21	0.8	17	0.7	32
COc1ccccc1C(=O)OCc1c(F)cccc1Cl	3.4*	-237	0.3	73*
Cc1c(OC(=O)CNC(=O)OC(C)(C)C)ccc2c3c(c(=O)oc12)CCC3	2.7*	-173	0.6	41
O=C(OCC(=O)N1CCN(C(=O)c2ccco2)CC1)c1cc(-c2ccccc2)nc2ccccc12	0.2	76*	0.5	50
SMILES	CYP2C9 activ	CYP2C9 inhib	CYP2C19 activ	CYP2C19 inhib
COc1ccc(O)c(/C=N/NC(=O)c2ccc(OCc3cccc(Br)c3)cc2)c1	0.9	12	0.9	8
O=C1NC(=O)C(c2cn(-c3ccccc3)nc2-c2ccc(F)cc2)N1 (stereo unspecified)	0.1	94*	0.8	21
CCCCCn1c(N2CCN(c3cccc(Cl)c3)CC2)nc2c1c(=O)[nH]c(=O)n2C	0	96*	0.2	82*
CC(C)(C)NC(=O)NC(=O)COC(=O)COc1ccc2c(c1)CCC2	0.8	25	0.5	50*
CC1CCN(C(C(=O)Nc2ccc3c(c2)OCO3)c2ccccc2)CC1 (stereo unspecified)	0.2	84*	0.3	73*
Cc1c(NC(=O)NCCN2C(=O)C3C4C=CC(C4)C3C2=O)c(=O)n(-c2ccccc2)n1C (stereo unspecified)	1	-1	1.1	-10
O=C(c1cc(-c2ccccc2Cl)on1)N1CCN(C(=O)c2ccco2)CC1	2.2*	-119	0.7	32
c1ccc(NCc2nc(-c3ccccc3)no2)cc1	0.2	76*	0.1	87*
Cc1ccc(N2CCCCn3c2nc2c3c(=O)n(CC(=O)O)c(=O)n2C)cc1	1.1	-13	1.2	-22
Fc1ccccc1OCCCCCCN1CCCC1	0.9	12	0.9	14
O=C(NCc1cccnc1)C1COc2ccccc2O1 (stereo unspecified)	1	3	0.7	32
O=C(c1ccco1)N1CCN(Cc2cccc(F)c2)CC1	1	-2	0.6	43
O=C(Cn1cnc2c(nnn2Cc2ccccc2F)c1=O)NCc1ccco1	1.1	-15	1	0
